Source: PubChem
HT1080-NT tox: kills 2HG-producing HT-1080-NT fibrosarcoma cells. HT-1080-NT fibrosarcoma viability, CellTiter-Glo ATP luminescence, 48 h. Potency, µM (titrated, usually from 46.1 µM), for the others: at the top dose activity, negative = less viability, most hits filed as cytotoxic. 1.6% of 360,000 active. AID 686970;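 note: NT is the 2HG producing partner of a matched IDH1 knockdown line; 0% = DMSO-treated cells and -100% = media-only wells without cells; nearly all actives have a fitted effect of over 55% in size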
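Read-out is CellTiter-Glo luminescence after 10 minutes at room temperature, following 48 hours' compound treatment of HT-1080-NT cells (750 cells/well, RPMI, 5% FBS, 37 degrees C).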
HT1080 IDH1KD tx: HT-1080 IDH1 knockdown cell toxicity (counter line). Potency, µM (doses to about 46.1 µM), for inactives: at the top dose activity, negative = toxicity, hits mostly cytotoxic. HT-1080 IDH1 knockdown viability, ATP luminescence, 48 h. 2% of 360,000 active;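 note: 0% = DMSO wells and -100% = cell-free medium wells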
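In this qHTS, HT-1080 cells depleted of IDH1 are exposed for 48 h at 37 °C to compound titrations. Toxicity is scored from CellTiter-Glo luminescence, with DMSO as full viability and medium alone as none.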
S2 tox: reduces viability in counter-screen for ATXN expression inhibitors. S2 cells (HEK-293 line with an ATXN2-luciferase reporter) viability, CellTiter-Fluor protease fluorescence, 24 h. Potency, µM (titrated, usually from 56.7 µM), hits mostly cytotoxic. 0.49% of 400,000 active; note: nearly all actives have a fitted effect of over 40% in size
ATXN2 expr inh: ATXN2 expression inhibition; HEK-293 ATXN2-luciferase reporter, luminescence, 24 h; Potency, µM (doses to about 57 µM), without a hit: at the highest dose activity change, negative = inhibition, actives largely listed as inhibitors; 0.72% of 360,000 active; AID 1745845; note: % is set by controls: 0 for no effect and ±100 for the full control effect; nearly all actives have a fitted effect of over 55% in size
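ATXN2-luciferase reporter cells (luciferase flanked by upstream and downstream ATXN2 gene portions) were treated 24 h at 37 °C with compounds at up to 57 uM. SteadyGlo luminescence gave expression; GF-AFC fluorescence gave viability.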
TGFb SMAD3 inh: blocks TGF-b signaling; HepG2 CAGA-GFP TGF-b/SMAD3 reporter, GFP fluorescence, 18 h; TGF-beta stimulated, 500 pg/mL final; Potency, µM (highest dose often 46.1 µM), for inactives: at the top dose activity, negative = inhibition, actives largely listed as inhibitors; 1.2% of 410,000 active; AID 588855; note: % is set by controls: 0 for no effect and ±100 for the full control effect; nearly all actives have a fitted effect of over 65% in size
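TGF-beta reporter screen: HEPG2 CAGA-GFP, 1% FBS, 500 pg/mL TGF-beta final, 18 h; per-cell GFP summed per well; curves fitted and categorized by class.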
HepG2 tox: kills HepG2 cells in TGF-b inhibitor counter-screen. Potency, µM (top dose mostly 46.1 µM), for inactives: top-dose activity change, negative = cytotoxicity, usual class: cytotoxic. HepG2 CAGA-GFP viability, ATP luminescence, 18 h. 0.76% of 410,000 active
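CellTiter-Glo luminescence gave cytotoxicity after 18 hours at 37 degrees C. The cells were HepG2 CAGA-GFP in 1% FBS DMEM, stimulated with 500 pg/mL TGF-beta after compound addition. %Activity was normalised to no-cell wells (complete cell-killing) and DMSO (no toxicity), and curves were fitted and classified.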
Starred values were filed as active, the others as inactive; i = inactive; ? = inconclusive; . = no result shown; ! = not active in a repeat; [ ] = dose if it differs, or a comment. Shown are actives, neighbours in structure and some others; about 3.9% of the full set was active somewhere. Calls come from the whole dose curve; as a rule, active = well fitted curve in the direction sought with a large enough effect; inconclusive = small, poorly fitted or top-dose-only effect, or another doubt; inactive = no such curve, though single readings can be large; an effect the other way counts as inactive or inconclusive. Potency is the fitted concentration of half-maximal effect.

SMILES	HT1080-NT tox	HT1080 IDH1KD tx	S2 tox	ATXN2 expr inh	TGFb SMAD3 inh	HepG2 tox
C[C@]12Cc3cn[nH]c3C[C@@H]1CC[C@@H]1[C@@H]2CC[C@@]2(C)[C@H]1CC[C@]2(C)O	.	.	i	-10.5%	.	.
CC(=O)OC(C)(C)/C=C/C(=O)C(C)(O)C1C(O)CC2(C)C3CC=C4C(CC(O)C(=O)C4(C)C)C3(C)C(=O)CC12C (configuration not stated)	0.116µM*	0.0461µM*	.	?	?	17.2%
Cc1ccc2c(c1)C(Cc1nc3ccccc3c(=O)n1-c1ccc(Br)cc1)C(=O)N2 (configuration not stated)	.	.	25.1µM*	0.0%	?	-16.6%
CC(C)(C)NC[C@H](O)c1ccc(O)cc1Cl	.	.	?	14.0%	.	.
Cc1ccc(-n2c(O)c(/C=C/C=Nc3ccccc3)c(=O)[nH]c2=O)cc1	0.7%	-1.7%	?	-1.8%	98.4%	19.7%
Nc1c(C(=O)NCc2ccco2)c2nc3ccccc3nc2n1Cc1ccccc1	-28.6%	-30.0%	.	.	11.2µM*	-53.4%
CCOc1ccc(N2CC(c3nc4ccccc4n3CCC3CCCCC3)CC2=O)cc1 (configuration not stated)	.	.	?	15.9%	-8.7%	-2.6%
CCO/N=C(\CC)C1=C(O)CC(c2c(C)cc(C)cc2C)CC1=O (configuration not stated)	.	.	?	35.7%[116 µM]	.	.
CCS(=O)(=O)N1Cc2cc(C(=O)N(C)C)nc(-c3cccc(-c4ccc(F)cc4)c3)c2[C@H]1CCO	-1.6%	23.1µM*	i	-14.6%	.	.
CC(Cc1ccccc1)N(C)Cc1ccco1 (configuration not stated)	.	.	i	-0.4%	.	.
OC(c1ccccc1)(c1ccccc1)C1CN2CCC1CC2 (configuration not stated)	-10.6%	-18.9%	i	3.7%	-6.4%	-10.4%
CN(C)c1ncc(C2=C(Cl)C(=O)C(N3CCCC3)=C(Cl)C2=O)s1	?	8.91µM*	.	25.1µM*	-3.5%	-80.6%
C=CC[C@H](CC(=O)N(CCO)Cc1ccccc1)C(=O)NC[C@H](OC(=O)[C@@H](CC=C)CC(=O)OC(C)(C)C)c1ccccc1	-26.7%	-0.4%	25.1µM*	?	?	-20.4%
O=C1CN=C(c2ccccc2)c2c(sc3c2CCCC3)N1	?	23.1µM*	?	-19.3%	-14.3%	-37.7%
Cc1nc2cc(C(F)(F)F)ccc2n1C1CCN(Cc2nnnn2CCc2ccccc2)CC1	18.4µM*	?	i	-24.6%	?	-14.0%
Cc1ccc(Cl)cc1N1CCN(C(=O)C2CCCN(S(=O)(=O)c3ccc(Br)s3)C2)CC1 (configuration not stated)	.	.	i	-5.0%	?	4.2%
Nc1nonc1C(=O)N/N=C/c1ccc([N+](=O)[O-])o1	?	18.4µM*	i	-15.1%[11.3 µM]	15.8µM*	-90.2%
O=C(Nc1ccc(Br)cc1)c1cccc(S(=O)(=O)N2CCc3ccccc32)c1	.	.	i	?	?	-21.2%
Cc1ccc(NC(=O)C2CCN(C(=O)c3cnn(-c4ccccc4)c3-n3cccc3)CC2)cc1Cl	.	.	?	?	14.1µM*	-27.0%
Cc1cc(OC(=O)N(C)C)nc(SCc2c(Cl)cccc2Cl)n1	-3.8%	?	i	.	-26.8%	8.91µM*
C[C@@H]1CN([C@@H](C)CO)C(=O)c2c(c3ccccc3n2C)-c2ccccc2CO[C@H]1CN(C)C(=O)[C@H](C)c1ccccc1	?	?	?	?	?	-34.8%
CC12CC[C@H]3[C@@H](CCC4(O)C[C@H](O)CCC34/C=N/NC(=O)c3ccc(O)cc3)C1(O)CCC2C1=CC(=O)OC1 (some centres not stated)	0.1%	5.5%	i	19.1%	13.9%	1.1%
CN1CCC(O)(c2ccccc2)C(C(=O)c2ccccc2)C1 (configuration not stated)	9.2%	12.5%	i	5.0%	?	-13.1%
Cc1ccc(S(=O)(=O)N(C)C[C@H]2Oc3cc(Br)ccc3S(=O)(=O)N([C@H](C)CO)C[C@H]2C)cc1	-19.7%	-4.8%	?	?	?	-22.0%
CC12CC[C@H]3[C@@H](CCC4(O)C[C@H](O)CCC34/C=N/NC(=O)c3ccccc3F)C1(O)CCC2C1=CC(=O)OC1 (some centres not stated)	-11.9%	?	?	?	2.4%	-27.2%
SMILES	HT1080-NT tox	HT1080 IDH1KD tx	S2 tox	ATXN2 expr inh	TGFb SMAD3 inh	HepG2 tox
Cc1cccc(NC(=S)N/N=C/c2ccc([N+](=O)[O-])s2)c1	17.8µM*	?	.	20µM*	7.08µM*	6.31µM*
Cc1ccc2oc(=O)n(CCNC(=O)Nc3ccc(C)c(F)c3)c2c1	.	.	.	.	0.0%	-35.0%
CC1[C@H]2Cc3ccc(O)cc3[C@]1(C)CCN2CCc1ccccc1 (some centres not stated)	?	14.6µM*	i	-20.6%	8.1%	-19.4%
CC(=O)c1cccc(NC(=O)C2CCN(S(=O)(=O)c3ccc4c(c3)oc(=O)n4C)CC2)c1	.	.	i	-5.0%	-9.9%	-32.7%
OC1CCC(Nc2ccn3nc(-c4cccc(OCc5ccccc5)c4)cc3n2)CC1 (configuration not stated)	?	?	?	-5.1%	-19.0%	-25.3%
CCOP(=O)(OCC)C(C)NC(=O)N(CCCl)N=O (configuration not stated)	.	.	.	12.7%	.	.
COc1cc(/C=C/C(=O)c2c(O)n(CCc3ccccc3)c(=O)[nH]c2=O)ccc1O	?	11.6µM*	?	-0.7%	0.0%	-5.8%
Cc1cccc(NP(=O)(Oc2ccccc2F)Oc2ccccc2F)c1	-23.9%	?	i	-16.3%	12.6µM*	-59.8%
NC(=O)c1ccsc1NC(=O)COC(=O)Cc1ccccc1	1.0%	-5.1%	i	.	-1.6%	1.4%
CC12CC[C@H]3[C@@H](CCC4(O)C[C@H](O)CCC34/C=N/NC(=O)c3ccccc3O)C1(O)CCC2C1=CC(=O)OC1 (some centres not stated)	?	18.4µM*	i	?	?	-53.3%
Oc1ccc(Cl)cc1Cc1cc(Cl)ccc1O	16.4µM*	23.1µM*	?	28.2µM*!	?	-74.2%
CCOC(=O)C(O)(c1ccc(NC(=S)NC(=O)c2ccc(Cl)cc2Cl)c(C)c1)C(F)(F)F (configuration not stated)	16.4µM*	23.1µM*	i	-15.9%	?	-96.9%
CC(C)N(Cc1ccccc1)C(=O)CCS(=O)(=O)c1ccc2c(c1)oc(=O)n2C	-5.2%	-0.2%	i	3.5%	-16.1%	-1.1%
Oc1cc(Cl)ccc1Oc1ccc(Cl)cc1Cl	?	-28.3%	39.8µM*!	39.8µM*!	17.8µM*	-64.9%
CCC(C)NC(=O)CCC(=O)OC1O[C@H]2OC3(C)CC[C@H]4[C@H](C)CCC(C1C)C24OO3 (some centres not stated)	7.31µM*	7.31µM*	?	-28.5%	-9.1%	-19.9%
